Screens from PubChem BioAssay.
Rows were chosen to be rich in hits. Some 10% of all compounds tested hit in one or more screens of this group.
NPR1 antag: human Npr1 receptor antagonism; P16066; HEK293 hNpr1 GloSensor cGMP, ANP-stimulated luminescence; Potency, µM (titrated, usually from 46.3 µM), for the others: at the highest dose activity change, negative = inhibition, usual class: inhibitors; 76,000 compounds, 1.6% hits; calls by dose curve; also: % is scaled to controls: 0 for no effect and ±100 for the full control effect; nearly all actives have a fitted effect of over 60% in size
Target sequence (P16066 whole entry, looked up): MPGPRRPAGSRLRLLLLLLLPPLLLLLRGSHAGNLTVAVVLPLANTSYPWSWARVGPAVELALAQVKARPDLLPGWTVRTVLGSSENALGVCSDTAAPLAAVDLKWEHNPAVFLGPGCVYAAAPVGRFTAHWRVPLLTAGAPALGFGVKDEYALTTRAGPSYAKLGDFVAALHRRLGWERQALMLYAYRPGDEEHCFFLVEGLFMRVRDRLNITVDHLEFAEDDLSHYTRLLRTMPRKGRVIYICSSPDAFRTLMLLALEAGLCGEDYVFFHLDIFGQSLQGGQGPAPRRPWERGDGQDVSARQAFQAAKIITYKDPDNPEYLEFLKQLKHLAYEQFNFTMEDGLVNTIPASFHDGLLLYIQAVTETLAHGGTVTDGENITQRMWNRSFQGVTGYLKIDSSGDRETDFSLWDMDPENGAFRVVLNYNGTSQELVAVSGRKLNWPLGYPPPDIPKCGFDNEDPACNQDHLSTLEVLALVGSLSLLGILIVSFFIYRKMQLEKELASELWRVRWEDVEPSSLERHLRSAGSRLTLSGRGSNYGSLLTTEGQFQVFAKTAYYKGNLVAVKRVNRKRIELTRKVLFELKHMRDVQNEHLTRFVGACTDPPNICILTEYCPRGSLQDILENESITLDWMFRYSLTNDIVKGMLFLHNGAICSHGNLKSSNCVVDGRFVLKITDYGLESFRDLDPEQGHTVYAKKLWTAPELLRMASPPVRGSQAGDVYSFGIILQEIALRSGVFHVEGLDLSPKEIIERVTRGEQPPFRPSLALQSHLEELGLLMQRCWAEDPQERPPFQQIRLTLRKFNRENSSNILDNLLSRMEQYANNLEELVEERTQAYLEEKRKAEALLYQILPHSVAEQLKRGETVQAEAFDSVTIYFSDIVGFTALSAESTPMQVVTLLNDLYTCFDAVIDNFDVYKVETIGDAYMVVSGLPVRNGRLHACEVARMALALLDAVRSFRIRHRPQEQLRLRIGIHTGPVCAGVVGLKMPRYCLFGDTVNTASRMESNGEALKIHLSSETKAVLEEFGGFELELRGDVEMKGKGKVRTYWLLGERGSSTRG
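HEK293 cells stably expressing human Npr1 and cGMP GloSensor pGS-40F, loaded 2 h with 2% GloSensor reagent, given compound 30 min at room temperature. Luminescence read before and 20 min after 0.1 nM hNppA.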
3T3 cytotox: NIH 3T3 cell cytotoxicity | NIH 3T3 viability, CellTiter-Glo ATP luminescence, 48-72 h | Potency, µM (top dose mostly 96.7 µM), inactives show at the top dose activity change, negative = cytotoxicity, most hits filed as inhibitors | 94,000 compounds, 4.3% hits | AID 1345082; also: % is scaled to controls: 0 for no effect and ±100 for the full control effect; nearly all actives have a fitted effect of over 55% in size
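Cytotoxicity is measured as loss of cellular ATP: NIH 3T3 cells (400/well) are exposed to compound for 48 or 72 hr at 37 °C, then CellTiter-Glo luminescence is imaged after 10 min at room temperature.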
HEK cytotox: cytotoxic compounds in HEK 293 cells. AID 1345083. HEK 293 viability, ATP luminescence (CellTiter-Glo), 48-72 h. Potency, µM (highest dose often 115 µM), without a hit: top-dose activity change, negative = cytotoxicity, most hits filed as inhibitors. 94,000 compounds, 6.6% hits; also: % is scaled to controls: 0 for no effect and ±100 for the full control effect; nearly all actives have a fitted effect of over 60% in size
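Cells seeded first (HEK 293, 250 cells/well), then compound added by pintool. Incubation ran 48 or 72 hr at 37 degree Celsius. CellTiter-Glo was added and luminescence imaged after 10 min at room temperature.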
FLuc inh: inhibitors of firefly (Photinus pyralis) luciferase; 76,000 compounds, 2.5% hits; AID 1347043; purified P. pyralis luciferase, luminescence, biochemical; Potency, µM (top dose mostly 115 µM), usual class: inhibitors; also: % is scaled to controls: 0 for no effect and ±100 for the full control effect; nearly all actives have a fitted effect of over 65% in size
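Purified P. pyralis luciferase (10nM final) in 50mM Tris acetate pH 7.5, 10mM Mg acetate, 0.01% Tween-20, 0.05% BSA with 10uM D-luciferin and 10uM ATP. Compounds titrated qHTS. Luminescence imaged on CCD.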
GPT2 inhibitor: blocks human glutamate pyruvate transaminase 2. Q8TD30. Recombinant GPT2, coupled pyruvate oxidase/HRP Amplex Red fluorescence. Potency, µM (top dose mostly 57.7 µM), without a hit: at the highest dose activity change, negative = inhibition, most hits filed as inhibitors. 100,000 compounds, 0.25% hits. AID 1671188; also: % is scaled to controls: 0 for no effect and ±100 for the full control effect; nearly all actives have a fitted effect of over 60% in size
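Inhibition is scored from Amplex Red fluorescence generated when pyruvate oxidase and HRP act on pyruvate released by GPT2. Reactions contain 10ng/uL enzyme, 250uM a-KG and 2mM L-alanine and run 30 min at room temperature.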
NPR1 antag cnf: confirmation of human Npr1 natriuretic peptide receptor antagonists; shares compounds with NPR1 antag; Potency, µM (series often up to 57.6 µM), for the others: at the top dose activity change, negative = inhibition, actives largely listed as inhibitors; 1,400 compounds, 76% hits; HEK293 hNpr1 cGMP GloSensor luminescence, ANP-stimulated; calls by dose curve; also: nearly all actives have a fitted effect of over 70% in size
NPR2 antag: selectivity test of Npr1 antagonists against human Npr2 | Potency, µM (series often up to 57.6 µM), without a hit: top-dose activity change, negative = inhibition, hits mostly inhibitors | HEK293 hNpr2 GloSensor cGMP luminescence, CNP-stimulated | shares compounds with NPR1 antag | 1,400 compounds, 67% hits; calls by dose curve; also: nearly all actives have a fitted effect of over 70% in size
FLuc inh counter: inhibits firefly luciferase, false Npr1 antagonist flag | 1,400 compounds, 0.7% hits | Potency, µM (series often up to 57.6 µM), without a hit: at the highest dose activity change, negative = inhibition, actives largely listed as inhibitors | shares compounds with NPR1 antag | purified FLuc enzyme, luminescence, Km substrate | AID 1347047; also: 0% is about no effect
GloSensor ctrl: control cell line activity, Npr1 antagonist counter-screen; shares compounds with NPR1 antag; HEK293 GloSensor cGMP, SNP-stimulated, luminescence; Potency, µM (titrated, usually from 57.6 µM), for inactives: at the highest dose activity change, negative = inhibition, actives largely listed as inhibitors; 1,400 compounds, 69% hits; calls by dose curve; also: % is scaled to controls: 0 for no effect and ±100 for the full control effect; nearly all actives have a fitted effect of over 70% in size
Starred values were filed as active, the others as inactive; i = inactive; ? = inconclusive; . = no result shown; [ ] = another dose, or the depositor's remark. Unless noted, calls follow the shape of the dose curve; as a rule, active = well fitted curve in the direction sought with a large enough effect; inconclusive = small, poorly fitted or top-dose-only effect, or another doubt; inactive = no such curve, though single readings can be large; an effect the other way counts as inactive or inconclusive. Potency is read from the fitted curve at half-maximal effect.

SMILES | NPR1 antag | 3T3 cytotox | HEK cytotox | FLuc inh | GPT2 inhibitor | NPR1 antag cnf | NPR2 antag | FLuc inh counter | GloSensor ctrl
COc1ccccc1CNC(=O)C1CCc2ncc(-c3ccsc3)n2C1 (stereo not drawn) | -21% | -14% | ? | i | -7% | ? | -28% | 0% | 12%
COc1ccc(-c2noc(CC3CCN(C(=O)c4cc(F)ccc4Cl)CC3)n2)cc1 | 10µM* | ? | ? | i | i | 12µM* | 14µM* | 0% | 11µM*
O=C(c1ccccc1F)N1CCN(C(=O)c2nnn3c2COC(c2ccc(Cl)cc2)C3)CC1 (stereo not drawn) | 14µM* | ? | ? | i | 2% | 27µM* | ? | 2% | ?
CCOC(=O)[C@@H]1CN(C(=O)c2ccccc2OC(F)(F)F)[C@H]2c3ccc(OC)cc3O[C@@H]12 | . | -36% | ? | . | . | . | . | . | .
CC1=NS(=O)(=O)N(C)C=C1C(=O)OCc1nc(-c2ccc(OC(F)(F)F)cc2)no1 | 10µM* | ? | 40µM* | i | i | 15µM* | 14µM* | 2% | 12µM*
OC1(CN2CCN(C(c3ccccc3)c3ccccc3)CC2)CNCCOC1 (stereo not drawn) | 1% | ? | ? | i | 1% | . | . | . | .
O=C(NCCc1ccc(Cl)cc1)c1cc(Br)cn2ccnc12 | -6% | -6% | -27% | i | 1% | . | . | . | .
COc1ccccc1CN1Cc2cc(NS(=O)(=O)c3ccc(C)c(F)c3)ccc2OC(C)C1=O (stereo not drawn) | -14% | ? | ? | i | -17% | . | . | . | .
O=C(Cc1cccc(Cl)c1)N1CCCC1C(=O)N1CCCC1c1nc2ccncc2[nH]1 (stereo not drawn) | . | 0% | i | . | 5% | . | . | . | .
O=C(c1ccc(F)cc1)N1CCC(C(=O)N2CCC(N3CCOC3=O)CC2)CC1 | . | -26% | -3% | . | -21% | . | . | . | .
CO[C@H]1C(=O)N(C(C)C)[C@H]1C1CCN(Cc2ccc3cc[nH]c3c2)CC1 | 7% | -4% | 4% | i | i | . | . | . | .
Cc1ccc([S+](=O)([O-])NC2CCCN(Cc3ccc(-c4cncnc4)cc3)C2)cc1 (stereo not drawn) | . | ? | ? | . | 1% | . | . | . | .
O=C(NC1CCCCC1)O[C@@H]1CO[C@H]2[C@@H]1OC[C@@H]2Nc1nccc(-c2cccs2)n1 | 10µM* | 112µM* | ? | i | 2%[88.5 µM] | 5µM* | 7.9µM* | 4%[86.2 µM] | 7µM*
O=C(NCc1cc(F)cc(F)c1)C1CCN(C(=O)c2ncn3c2COC(c2ccc(F)cc2)C3)CC1 (stereo not drawn) | -1% | 0% | -19% | ? | i | . | . | . | .
Cn1ccnc1-c1cn(CC2(c3ccccc3F)CCCC2)nn1 | -10% | ? | ? | i | ? | . | . | . | .
O=C(c1ccc(F)cc1Cl)N1CCC(Cc2nc(-c3ccc(F)cc3)no2)CC1 | 3.2µM* | ? | 32µM* | i | i | 3.1µM* | 3.1µM* | 4% | 3.1µM*
COc1cccc(N2CCN(c3nc(C(=O)NCc4cccc(C)c4)cs3)CC2)c1 | 13µM* | ? | ? | i | i | 12µM* | 11µM* | -3% | 12µM*
CC1(c2ccccc2)N(Cc2ccccc2F)C(=O)OC12CCN(Cc1cccnc1)CC2 (stereo not drawn) | -1% | ? | ? | i | i | . | . | . | .
CC(C)CCN1C(=O)N(CCCc2ccncc2)C(=O)C12CCN(Cc1ccc(F)cc1)CC2 | 2% | -22% | ? | i | -16% | . | . | . | .
CN1C[C@@H](NC(=O)c2ccc3c(c2)OCO3)C[C@H]1c1nc(-c2ccc(Cl)cc2)no1 | 35µM* | 79µM* | 50µM* | i | 0%[88.5 µM] | 28µM* | 31µM* | -28%[86.2 µM] | 25µM*
O=C(Cc1cccc(Cl)c1)N1C[C@@H](CO)[C@H](c2ccncc2)C1 | 1% | -12% | -28% | i | i | . | . | . | .
COc1ccc(-c2nc(C(C)C)nc3c2CCN(C(=O)Cc2cccc(Cl)c2)CC3)cc1 | -11% | ? | ? | i | i | . | . | . | .
COc1cccc(CNc2cc(Cl)nc3ccnn23)c1 | ? | 28µM* | ? | i | -2%[88.5 µM] | 40µM* | 35µM* | 2%[86.2 µM] | 35µM*
O=C(c1nnn2c1COC(c1ccc(Cl)cc1)C2)N1CCN(C(=O)c2c(F)cccc2F)CC1 (stereo not drawn) | ? | ? | ? | i | i | ? | ? | 0% | ?
O=C(NCC1CC1)c1nc2c(o1)CCN(Cc1ccc3c(c1)CCO3)CC2 | 25µM* | ? | ? | i | 3%[88.5 µM] | 44µM* | ? | 2%[86.2 µM] | 35µM*
SMILES | NPR1 antag | 3T3 cytotox | HEK cytotox | FLuc inh | GPT2 inhibitor | NPR1 antag cnf | NPR2 antag | FLuc inh counter | GloSensor ctrl
CC(Oc1ccccc1)C(=O)N1CCC(n2cc(-c3nc(-c4ccccc4)no3)nn2)CC1 (stereo not drawn) | 18µM* | ? | 20µM* | i | -7% | 24µM* | 22µM* | -24% | 24µM*
Cc1ccc(S(=O)(=O)N2CCc3c(C(=O)NCc4ccccn4)cccc32)cc1 | 11µM* | ? | ? | i | -9% | 24µM* | 24µM* | -7% | 31µM*
COc1ccc(C(=O)N2CCN(c3cc(-c4ccc(Cl)cc4)[nH]n3)CC2)cc1 | 8.9µM* | 7.1µM* | 35µM* | i | -7% | 15µM* | 17µM* | -1% | 11µM*
CN(C)C(C(=O)N1CCC(F)(F)CC1)c1ccccc1F (stereo not drawn) | 3% | -2% | i | i | i[11.5 µM] | . | . | . | .
CCN1Cc2cc(OC)ccc2N(C[C@@H](O)COCc2ccccc2)CCC1=O | . | ? | -22% | . | . | . | . | . | .
COc1ccc(-c2cc3c(=O)n(CCNC(=O)c4ccc(OC)c(OC)c4)ccn3n2)cc1 | -23% | -9% | ? | ? | i | . | . | . | .
O=C(Oc1ccccc1)N1CCC(Oc2cnc3c(ccn3-c3cncnc3)c2)CC1 | 35µM* | ? | 56µM* | i | i | 40µM* | 40µM* | 4%[86.2 µM] | 40µM*
